Assay results taken from PubChem BioAssay AID504850 (National Center for Advancing Translational Sciences (NCATS), 2011).
About 1,200 (52%) of roughly 2,300 compounds were called active. Not shown: some 34% with an inconclusive outcome. The set was probably picked from earlier hits. The list shows a part of the results. A number with no mark means an inactive call. The call rests on the fitted dose curve; in most records, active means well fitted inhibition curve with a large enough effect; inconclusive means small, poorly fitted or top-dose-only effect, or effect the other way; inactive means no such curve, though single readings can be large or run the other way.

Assay: Confirmation screen for delayed death inhibitors of the malarial parasite plastid, 48 hour incubation; further: nearly all actives have a fitted effect of over 65% in size
Details: P. falciparum-infected erythrocytes, luciferase growth; series mostly up to 28.7 µM; activity change, negative = inhibition: at the top concentration
Text: The goal of this screen is to discover new antimalarial compounds that act by inhibiting the development of the apicoplast in the malarial parasite Plasmodium falciparum. The biochemical processes that make this organelle essential for erythrocytic stage parasites are not well understood. However, antibiotics, such as azithromycin and tetracycline, which target the apicoplast translational machinery, have a potent antimalarial effect. […] We have developed a cell-based assay that measures parasite growth based on the expression of an integrated copy of a firefly luciferase reporter. To detect small molecules that cause this "delayed death phenotype, erythrocytes infected with the luciferase-expressing parasites were incubated with compounds for either one or two generations, corresponding to 48 and 96 hours, respectively. Compounds that inhibit parasite growth in the second generation, but not the first, should be enriched in antimalarials that target the apicoplast. Growth inhibition is detected by a decrease in luciferase activity. MLPCN Grant: R21 NS059500 Assay Provider: David Fidock and Eric Ekland, Columbia University Keywords: NIH Roadmap, MLPCN, MLI, MLSMR, qHTS, NCGC, qHTS, malaria, luciferase, viability
Four microliters of culture medium (RPMI 1640 with 0.5% w/v Albumax (GIBCO), 24 mM sodium bicarbonate and 10 ug/mL gentamycin) were dispensed by a Multi-drop Combi into white solid 1536-well plates (Grenier) and 23 nL compound was added by a pin tool. Four microliters of infected erythrocytes (2% hematocrit, 0.1% parasitemia final concentration) in culture medium were dispensed and the plates incubated for 48 hours at 37 C in 5% CO2. Two microliters of luciferase detection reagent was added and luminescence was detected by a ViewLux (PerkinElmer) reader.
On the % scale 0 is the no-effect control and ±100 the full control effect; potency means the concentration at half of the fitted maximal effect.

SMILES | activity change, negative = inhibition [%] | Potency
COc1cccc(CNC(=O)c2cc3oc4ccccc4c3n2C)c1OC | 4.7 | 
CC(C)(C)Nc1nc(Cl)nc(NC2CCCCC2)n1 |  | 14.1 µM (active)
Cn1cc([N+](=O)[O-])c(C(=O)Nc2ccc(C3CCCCC3)cc2)n1 | -26.5 | 
CC[n+]1ccc(/C=C/c2c[nH]c3ccccc23)cc1 |  | 0.355 µM (active)
Cc1nnnn1/C(=C\c1ccccc1)C(=O)OCC(=O)N1CC2(C)CC1CC(C)(C)C2 (stereo unspecified) |  | 12.6 µM (active)
CCC1CN(C(=O)N2CCC(C(=O)NCc3cccc(OC)c3OC)CC2)c2cc(C)ccc2O1 (stereo unspecified) |  | 12.6 µM (active)
Cc1cc(=O)oc2c1ccc1oc(/C(=N/O)c3ccccc3)c(C)c12 |  | 7.94 µM (active)
CCN1C(=O)[C@@H]2Cc3c([nH]c4ccccc34)C(c3ccc(OC)cc3)N2C1=S (stereo partly specified) |  | 15.8 µM (active)
O=C(Nc1cc(Cl)ccc1N1CCCC1)C1=NN(c2ccccc2)C(=O)CC1 |  | 14.1 µM (active)
Cc1cccc(-c2ccc3ncnc(NCc4cccs4)c3c2)c1 |  | 7.08 µM (active)
O=C(C#Cc1ccccc1)Nc1cccc(F)c1 |  | 7.94 µM (active)
Cn1nnnc1Sc1ncnc2scc(-c3ccsc3)c12 |  | 4.47 µM (active)
CCN1CCCC1CNC(=O)c1ccc2c(c1)N(Cc1ccccc1F)C(=O)c1ccccc1S2(=O)=O (stereo unspecified) |  | 5.01 µM (active)
CCn1c(/C=C/N(C(C)=O)c2ccccc2)[n+](CC)c2ccc(Cl)cc21 |  | 2.82 µM (active)
Cc1ccc(-c2cc(NC(=O)CCl)n(-c3ccccc3)n2)cc1 |  | 10 µM (active)
Cc1ccc(S(=O)(=O)N2CCC(C(=O)Nc3ccc(S(=O)(=O)N4CCCC4)cc3)CC2)cc1C |  | 14.1 µM (active)
COc1cc(/C=C2\COC/C(=C\c3ccc(O)c(OC)c3)C2=O)ccc1O |  | 6.31 µM (active)
O=C(C[C@H]1C(=O)N(Cc2ccccc2)C[C@@H]1Cc1ccccc1)Nc1ccccc1 |  | 11.2 µM (active)
Cc1ccc2cc3cc(C(=O)NCCCN4CCCC4=O)oc3nc2c1 |  | 3.16 µM (active)
CN(Cc1cccc(Cl)c1Cl)C(=O)c1ccc(NC(=O)CC#N)cc1 |  | 3.98 µM (active)
Cn1c(CCN2CCCC2)nc2cc(NS(=O)(=O)c3ccccc3)ccc21 |  | 3.55 µM (active)
Cc1ccc(C(=O)NCC(=O)NCCCc2ccccc2)s1 | -8.96 | 
CS(=O)(=O)N1CCN(c2ccc(NC(=O)c3ccc([N+](=O)[O-])o3)cc2)CC1 |  | 11.2 µM (active)

SMILES | activity change, negative = inhibition [%] | Potency
CCOc1cc(/C=C2/C(=O)ON=C2C)ccc1OCc1ccccc1 | -1.49 | 
CC(=O)NC(C)c1nc2ccccc2n1CC(=O)N1C(C)CCCC1C (stereo unspecified) | -18.3 | 
Clc1cccc(Cl)c1C[n+]1ccc2ccccc2c1 |  | 2.82 µM (active)
COC(=O)C1=CN(Cc2ccc(F)cc2)C=C(C(=O)OC)C1c1ccc(O)c(OC)c1 |  | 11.2 µM (active)
O=C(Nc1ccc(F)cc1F)c1ccc2c(c1)[nH]c(=O)n2Cc1ccc(F)cc1 |  | 12.6 µM (active)
Cc1c(O)ccc2c(CN(C)Cc3ccccc3)cc(=O)oc12 |  | 14.1 µM (active)
Cc1ccc(NC(=O)/C(=C\c2ccc([N+](=O)[O-])cc2)NC(=O)c2ccccc2)cc1 |  | 10 µM (active)
COc1cccc(C(=O)/C=C/c2ccc(OCC#N)c(OC)c2)c1 |  | 10 µM (active)
O=[N+]([O-])c1ccc(N2CCN(c3ccccc3)CC2)nc1 | 24.3 | 
COc1ccc(C(c2c(C)n(C)n(-c3ccccc3)c2=O)c2c(C)n(C)n(-c3ccccc3)c2=O)cc1 |  | 14.1 µM (active)
C=C1c2c(Cl)ccc(O)c2C(O)=C2C(=O)[C@]3(O)C(O)=C(C(N)=O)C(=O)[C@@H](N(C)C)[C@@H]3[C@@H](O)C12 (stereo partly specified) |  | 3.98 µM (active)
CCOC(=O)c1c(NC(=O)c2c(-c3ccccc3)noc2C)sc(C)c1-c1ccccc1 |  | 6.31 µM (active)
COc1ccccc1CNC(=O)c1ccc(-c2ccccc2Cl)o1 |  | 12.6 µM (active)
Cc1onc(-c2ccccc2Cl)c1C(=O)N1CC(C)CC(C)C1 (stereo unspecified) | -22.2 | 
NCCCNc1nc(N)c([N+](=O)[O-])c(NC2CCCCC2)n1 |  | 3.98 µM (active)
N#CC(C#N)=C1C=CC=CN1/C(=C\c1ccco1)C(=O)c1ccc(Cl)cc1 |  | 14.1 µM (active)
Cc1c(C#N)c(NC(=O)CCl)n(Cc2cccs2)c1C |  | 3.98 µM (active)
O=C(O)c1nn(CCSc2ccccc2F)c(=O)c2ccccc12 | -22.8 | 
Cc1ccc(-c2nc(CSc3nc4ccccc4c(=O)n3CCO)cs2)cc1 | -13.4 | 
Cc1cccc[n+]1CC(=O)c1ccc(NC(=O)c2ccccc2)cc1 |  | 7.94 µM (active)
Cc1ccc(NC(=O)c2ccc(Nc3c([N+](=O)[O-])cc([N+](=O)[O-])cc3[N+](=O)[O-])cc2)cc1 |  | 3.16 µM (active)
COc1cccc(C2=CC(=O)C[C@H](c3ccc(F)cc3)C2)c1OC | -27.1 | 
COc1ccc(/C=N/NC(=O)c2cc(-c3ccccc3)nc3ccccc23)cc1O | -17.6 | 
